Reference: PubChem BioAssay (NCATS)
Records with an inconclusive call do not appear. Calls of active or inactive are those of the source. Calls follow the shape of the dose curve; as a rule, active = well fitted inhibition curve with a large enough effect; inconclusive = small, poorly fitted or top-dose-only effect; inactive = flat fitted curve, though single readings scatter.

Key:
Test in all cases: qHTS profiling for inhibitors of Plasmodium falciparum proliferation (AID 504749); also: nearly all actives have a fitted effect of over 60% in size
Settings in all cases: P. falciparum in erythrocytes, SYBR Green DNA, 72 h
[1] = test system: CP252
How it was run: (§1)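 Readout was DNA-dye fluorescence from lysed cultures, ex 485/em 535 nm. Parasitized red cells had grown 72 h with compound; data scaled between 0.29 uM artemisinin and DMSO wells and corrected using vehicle-only plates.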

[2] = test system: CP256
How it was run: as §1

[3] = test system: CP260
How it was run: as §1

[4] = test system: CP262
How it was run: as §1

[5] = test system: CP265
How it was run: as §1

[6] = test system: CP266
How it was run: as §1

[7] = test system: CP268
How it was run: as §1

[8] = test system: CP269
How it was run: as §1

[9] = test system: CP286
How it was run: as §1

[10] = test system: CP291
How it was run: as §1

Measured: Potency
Potency is read from the fitted curve at half-maximal effect.

CC[C@]1(O)CC2CN(CCc3c([nH]c4ccccc34)[C@@](C(=O)OC)(c3cc4c(cc3OC)N(C)[C@H]3[C@@](O)(C(=O)OC)[C@H](OC(C)=O)[C@]5(CC)C=CCN6CC[C@]43[C@@H]65)C2)C1 (stereo partly drawn)
active: [1] 3.55 µM | [2] 2.51 µM | [3] 158 nM | [4] 1.07 µM | [5] 3.98 µM | [6] 3.79 µM | [7] 6.75 µM | [8] 1.9 µM | [9] 158 nM | [10] 1.9 µM

CC(=O)O[C@H]1C(=O)[C@@]2(C)[C@H]([C@H](OC(=O)c3ccccc3)[C@]3(O)C[C@H](OC(=O)[C@H](O)[C@@H](NC(=O)c4ccccc4)c4ccccc4)C(C)=C1C3(C)C)[C@]1(OC(C)=O)CO[C@@H]1C[C@@H]2O
active: [1] 0.178 µM | [2] 0.282 µM | [3] 355 nM | [4] 0.953 µM | [5] 0.891 µM | [8] 0.536 µM | [9] 178 nM | [10] 0.478 µM
